# Test results: PubChem BioAssay AID1159580 (chemical genetic matrix, 2015)
# In all, about 5,500 compounds went through this assay and about 2,000 (36%) were called active. Not shown: some 18% with an inconclusive outcome. Some of the results follow. Unmarked numbers belong to inactive results. No stated cut-off is given here; in the data, active means normalized growth mostly below about 0.91 (no sharp cut-off); inconclusive means no clear call, values can overlap the other calls; inactive means mostly above about 0.92.
# Assay: chemical genetic growth profiling, strain panel (AID 1159580);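 further: tested at 20 µM; growth read once vehicle control cultures reached saturation at 30 °C; 1 = growth at the plate median or of vehicle wells; lower values mean less growth of the strain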
# Details: S. cerevisiae deletion strains, growth OD
smiles,measurement,setting,value
COC(=O)c1cnn(-c2c(Cl)cccc2Cl)c1C=C(C#N)C#N,normalized growth,"locus YAR019C, strain CDC15, active compounds read low",0.939
same,normalized growth,"locus YBL105C, strain PKC1, active compounds read low",0.957
same,normalized growth,"locus YBR135W, strain CKS1, active compounds read low",0.954
same,normalized growth,"locus YBR136W, strain MEC1, active compounds read low",0.952
same,normalized growth,"locus YBR160W, strain CDC28, active compounds read low",0.955
same,normalized growth,"locus YDL017W, strain CDC7, active compounds read low",0.953
same,normalized growth,"locus YDL028C, strain MPS1, active compounds read low",0.946
same,normalized growth,"locus YDL101C, strain DUN1, active compounds read low",0.944
same,normalized growth,"locus YDL108W, strain KIN28, active compounds read low",0.961
same,normalized growth,"locus YDL132W, strain cdc53, active compounds read low",0.942
same,normalized growth,"locus YDL214C, strain PRR2, active compounds read low",0.966
same,normalized growth,"locus YDR052C, strain DBF4, active compounds read low",0.948
same,normalized growth,"locus YDR054C, strain cdc34, active compounds read low",0.943
same,normalized growth,"locus YDR226W, strain ADK1, active compounds read low",0.956
same,normalized growth,"locus YDR477W, strain SNF1, active compounds read low",0.972
same,normalized growth,"locus YER123W, strain YCK3, active compounds read low",0.954
same,normalized growth,"locus YER133W, strain GLC7, active compounds read low",0.922
same,normalized growth,"locus YFL009W, strain cdc4, active compounds read low",0.936
same,normalized growth,"locus YFL029C, strain CAK1, active compounds read low",0.954
same,normalized growth,"locus YFR003C, strain YPI1, active compounds read low",0.95
same,normalized growth,"locus YFR019W, strain FAB1, active compounds read low",0.966
same,normalized growth,"locus YFR028C, strain CDC14, active compounds read low",0.949
same,normalized growth,"locus YGR040W, strain KSS1, active compounds read low",0.944
same,normalized growth,"locus YGR052W, strain FMP48, active compounds read low",0.93
same,normalized growth,"locus YGR092W, strain DBF2, active compounds read low",0.912
same,normalized growth,"locus YHR079C, strain IRE1, active compounds read low",0.775
same,normalized growth,"locus YHR082C, strain KSP1, active compounds read low",1.1
same,normalized growth,"locus YHR205W, strain SCH9, active compounds read low",1
same,normalized growth,"locus YIL147C, strain SLN1, active compounds read low",0.947
same,normalized growth,"locus YJL095W, strain BCK1, active compounds read low",0.782
same,normalized growth,"locus YJL128C, strain PBS2, active compounds read low",0.969
same,normalized growth,"locus YJL157C, strain FAR1, active compounds read low",0.962
same,normalized growth,"locus YJR016C, strain ILV3, active compounds read low",0.955
same,normalized growth,"locus YJR066W, strain TOR1 (second series), active compounds read low",0.964
same,normalized growth,"locus YJR066W, strain TOR1, active compounds read low",1.08
same,normalized growth,"locus YKL048C, strain ELM1, active compounds read low",0.922
same,normalized growth,"locus YKL067W, strain YNK1, active compounds read low",0.955
same,normalized growth,"locus YKL101W, strain HSL1, active compounds read low",0.958
same,normalized growth,"locus YKL193C, strain SDS22, active compounds read low",0.949
same,normalized growth,"locus YKL203C, strain TOR2, active compounds read low",1.03
same,normalized growth,"locus YLR113W, strain HOG1, active compounds read low",0.748 (active)
same,normalized growth,"locus YLR133W, strain CKI1, active compounds read low",0.968
same,normalized growth,"locus YLR403W, strain SFP1, active compounds read low",0.975
same,normalized growth,"locus YML070W, strain DAK1, active compounds read low",0.961
same,normalized growth,"locus YMR001C, strain CDC5, active compounds read low",0.953
same,normalized growth,"locus YMR205C, strain PFK2 (second series), active compounds read low",0.975
same,normalized growth,"locus YMR277W, strain FCP1, active compounds read low",0.949
same,normalized growth,"locus YNL006W, strain LST8, active compounds read low",0.955
same,normalized growth,"locus YNL020C, strain ARK1, active compounds read low",0.969
same,normalized growth,"locus YNL161W, strain CBK1, active compounds read low",0.94
same,normalized growth,"locus YNL183C, strain NPR1, active compounds read low",0.863
same,normalized growth,"locus YNL207W, strain RIO2, active compounds read low",0.95
same,normalized growth,"locus YNL222W, strain SSU72, active compounds read low",0.966
same,normalized growth,"locus YNL307C, strain MCK1 (second series), active compounds read low",0.986
same,normalized growth,"locus YOL078W, strain AVO1, active compounds read low",0.946
same,normalized growth,"locus YOL136C, strain PFK27, active compounds read low",0.969
same,normalized growth,"locus YOR061W, strain CKA2, active compounds read low",0.95
same,normalized growth,"locus YOR119C, strain RIO1, active compounds read low",0.961
same,normalized growth,"locus YOR231W, strain MKK1, active compounds read low",0.797
same,normalized growth,"locus YOR329C, strain SCD5, active compounds read low",0.947
same,normalized growth,"locus YPL031C, strain PHO85, active compounds read low",0.948
same,normalized growth,"locus YPL153C, strain RAD53, active compounds read low",0.938
same,normalized growth,"locus YPL204W, strain HRR25, active compounds read low",0.956
same,normalized growth,"locus YPL209C, strain IPL1, active compounds read low",0.954
same,normalized growth,"locus YPL256C, strain CLN2, active compounds read low",0.781 (active)
same,normalized growth,"locus YPR025C, strain CCL1, active compounds read low",0.942
same,normalized growth,"locus YPR106W, strain ISR1, active compounds read low",0.942
same,normalized growth,"locus YPR111W, strain DBF20, active compounds read low",0.953
same,normalized growth,"strain NNK1, active compounds read low",0.969
same,normalized growth,"strain TSCII, active compounds read low",0.943
